# Structures can show the parent of a compound that is named as a salt. ± gives the standard deviation of the averaged measurements.
# Key:
# Test in all cases: growth (OD600 after 10 h); higher = more growth (less inhibition)
# [1] = test system: E. coli TESEC Alr+ wild-type control; conditions: compound 0.1 mM; raw OD600 reference: median of DMSO wells 0.241, cell-free background 0.041
# Experimental: (§1)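 TESEC Mtb Alr E. coli, or the Alr+ wild-type control, in 384-well plates with Prestwick library compounds at 0.1 mM and 1% DMSO, across arabinose induction levels of 1E3 to 1E7 nM. Growth is read as OD600 after 10 h at 37 °C in triplicate biological replicates.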
# E. coli TESEC Mtb Alr [2] = conditions: compound 0.1 mM
# Experimental: as §1
# E. coli TESEC Mtb Asd = conditions: compound 0.1 mM
# Experimental: (§2)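 TESEC E. coli strains in which the native enzyme is deleted and replaced by arabinose-inducible Mtb Asd, DapB, CysH or TrpD, each grown in its selective medium. Strains were screened against the Prestwick library at 0.1 mM and 1% DMSO in 384-well format at low and high arabinose induction. Growth is read as OD600 after 10 h in triplicate.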
# E. coli TESEC Mtb DapB = conditions: compound 0.1 mM
# Experimental: as §2
# [3] = test system: E. coli TESEC Alr+ wild-type control; conditions: compound 0.1 mM; raw OD600 reference: median of DMSO wells 0.49, cell-free background 0.052
# Experimental: (§3)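 TESEC Mtb Alr E. coli (ΔaraC ΔtolC ΔentC Δalr ΔdadX, arabinose-inducible Mtb Alr) or the Alr+ wild-type control strain, grown in defined M9-fructose medium without D-alanine in 96-well plates with Prestwick library compounds at 0.1 mM and 1% DMSO. Low Alr induction is 0.1 µM arabinose and high induction is 10 mM arabinose.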
# E. coli TESEC Mtb Alr [4] = conditions: compound 0.1 mM; remark: listed apart in the source
# Experimental: as §3
# [5] = arabinose 1000 nM, raw OD600 reference: median of DMSO wells 0.294, cell-free background 0.041
# [6] = arabinose 10000 nM, raw OD600 reference: median of DMSO wells 0.264, cell-free background 0.041
# [7] = arabinose 100000 nM, raw OD600 reference: median of DMSO wells 0.201, cell-free background 0.041
# [8] = arabinose 1000000 nM, raw OD600 reference: median of DMSO wells 0.193, cell-free background 0.041
# [9] = arabinose 10000000 nM, raw OD600 reference: median of DMSO wells 0.146, cell-free background 0.041
# [10] = arabinose induction (level): High, raw OD600 reference: median of DMSO wells 0.331, cell-free background 0.041
# [11] = arabinose induction (level): Low, raw OD600 reference: median of DMSO wells 0.417, cell-free background 0.041
# [12] = arabinose induction (level): High, raw OD600 reference: median of DMSO wells […], cell-free background 0.041
# [13] = arabinose induction (level): Low, raw OD600 reference: median of DMSO wells 0.227, cell-free background 0.041
# [14] = arabinose 100 nM, raw OD600 reference: median of DMSO wells 0.413, cell-free background 0.052
# [15] = arabinose 10000000 nM, raw OD600 reference: median of DMSO wells […], cell-free background 0.052
Compound,growth [1],growth (E. coli TESEC Mtb Alr [2]; [5]),growth (E. coli TESEC Mtb Alr [2]; [6]),growth (E. coli TESEC Mtb Alr [2]; [7]),growth (E. coli TESEC Mtb Alr [2]; [8]),growth (E. coli TESEC Mtb Alr [2]; [9]),growth (E. coli TESEC Mtb Asd; [10]),growth (E. coli TESEC Mtb Asd; [11]),growth (E. coli TESEC Mtb DapB; [12]),growth (E. coli TESEC Mtb DapB; [13]),growth [3],growth (E. coli TESEC Mtb Alr [4]; [14]),growth (E. coli TESEC Mtb Alr [4]; [15])
CC(C)NCC(O)COc1ccc(CCOCC2CC2)cc1 (configuration not stated) [Betaxolol hydrochloride],0.222 ± 0.0081,0.301 ± 0.0039,0.26 ± 0.0051,0.232 ± 0.034,0.179 ± 0.014,0.161 ± 0.0056,0.264 ± 0.049,0.359 ± 0.069,0.235 ± 0.026,0.246 ± 0.011,0.562 ± 0.028,0.404 ± 0.011,0.341 ± 0.014
C[C@]12CC[C@@H]3c4ccc(O)cc4CC[C@H]3[C@@H]1C[C@@H](O)[C@@H]2O [Estriol],0.152 ± 0.0072,0.218 ± 0.018,0.277 ± 0.015,0.148 ± 0.0042,0.135 ± 0.0069,0.143 ± 0.0047,0.221 ± 0.043,0.264 ± 0.034,0.183 ± 0.008,0.203 ± 0.033,0.474 ± 0.021,0.432 ± 0.0087,0.258 ± 0.013
CC(=O)N(CC(C)C(=O)O)c1c(I)cc(I)c(N)c1I (configuration not stated) [Iocetamic acid],0.213 ± 0.007,0.274 ± 0.0081,0.289 ± 0.0072,0.2 ± 0.01,0.265 ± 0.003,0.144 ± 0.0039,0.36 ± 0.022,0.268 ± 0.021,0.202 ± 0.018,0.202 ± 0.019,0.509 ± 0.026,0.183 ± 0.11,0.397 ± 0.011
CCOc1ccc2nc(S(N)(=O)=O)sc2c1 [Ethoxzolamide],0.2066 ± 0.0019,0.247 ± 0.0061,0.227 ± 0.0027,0.177 ± 0.024,0.134 ± 0.0057,0.122 ± 0.0034,0.283 ± 0.04,0.368 ± 0.045,0.172 ± 0.0065,0.187 ± 0.017,0.552 ± 0.11,0.426 ± 0.0093,0.214 ± 0.13
CN(C)C/C=C(/c1ccc(Br)cc1)c1cccnc1 [Zimelidine dihydrochloride monohydrate],0.2066 ± 0.0016,0.261 ± 0.0081,0.255 ± 0.028,0.192 ± 0.028,0.153 ± 0.0035,0.134 ± 0.0035,0.237 ± 0.037,0.413 ± 0.022,0.168 ± 0.0086,0.261 ± 0.12,0.445 ± 0.04,0.397 ± 0.01,0.303 ± 0.028
O=C(NCCN1CCOCC1)c1ccc(Cl)cc1 [Moclobemide],0.233 ± 0.0068,0.287 ± 0.0083,0.25 ± 0.0059,0.225 ± 0.032,0.177 ± 0.013,0.136 ± 0.0024,0.323 ± 0.11,0.395 ± 0.14,0.191 ± 0.0078,0.217 ± 0.025,0.615 ± 0.038,0.416 ± 0.0096,0.338 ± 0.009
CC(=O)N(O)CCCCCNC(=O)CCC(=O)N(O)CCCCCNC(=O)CCC(=O)N(O)CCCCCN [Deferoxamine mesylate],0.0549 ± 0.00064,0.054 ± 0.0048,0.0561 ± 0.0031,0.0487 ± 0.0017,0.0567 ± 0.0044,0.0625 ± 0.00017,0.139 ± 0.015,0.141 ± 0.027,0.137 ± 0.021,0.13 ± 0.0032,0.1754 ± 0.0017,0.113 ± 0.046,0.0677 ± 0.0037
CCN[C@H]1C[C@H](C)S(=O)(=O)c2sc(S(N)(=O)=O)cc21 [Dorzolamide hydrochloride],0.24 ± 0.0034,0.296 ± 0.003,0.293 ± 0.013,0.211 ± 0.038,0.187 ± 0.0042,0.15 ± 0.0023,0.216 ± 0.014,0.355 ± 0.06,0.199 ± 0.016,0.253 ± 0.023,0.47 ± 0.0087,0.4329 ± 0.0026,0.337 ± 0.019
CC(C)(C(=O)c1cccnc1)c1cccnc1 [Metyrapone],0.246 ± 0.0034,0.311 ± 0.017,0.273 ± 0.0073,0.198 ± 0.0061,0.2 ± 0.017,0.1411 ± 0.00086,0.317 ± 0.017,0.428 ± 0.0064,0.179 ± 0.015,0.188 ± 0.01,0.637 ± 0.095,0.409 ± 0.013,0.3383 ± 0.0029
CC(C)NC(=N)NC(=N)Nc1ccc(Cl)cc1 [Proguanil hydrochloride],0.216 ± 0.0044,0.261 ± 0.006,0.275 ± 0.0087,0.176 ± 0.013,0.143 ± 0.0015,0.142 ± 0.0028,0.216 ± 0.048,0.31 ± 0.068,0.207 ± 0.03,0.244 ± 0.016,0.475 ± 0.012,0.422 ± 0.009,0.345 ± 0.019
OCc1cc(C(O)CNCCCCCCOCCCCc2ccccc2)ccc1O (configuration not stated) [Salmeterol],0.166 ± 0.0032,0.181 ± 0.012,0.159 ± 0.0031,0.171 ± 0.0065,0.0641 ± 0.0012,0.151 ± 0.0035,0.176 ± 0.01,0.202 ± 0.049,0.208 ± 0.017,0.214 ± 0.017,0.399 ± 0.032,0.349 ± 0.0092,0.201 ± 0.033
CCC(=O)O[C@]1(C(=O)SCF)[C@H](C)C[C@H]2[C@@H]3C[C@H](F)C4=CC(=O)C=C[C@]4(C)[C@@]3(F)[C@@H](O)C[C@@]21C [Fluticasone propionate],0.233 ± 0.0036,0.29 ± 0.013,0.274 ± 0.021,0.21 ± 0.012,0.201 ± 0.013,0.149 ± 0.0044,0.258 ± 0.058,0.36 ± 0.046,0.199 ± 0.015,0.239 ± 0.04,0.576 ± 0.026,0.453 ± 0.01,0.381 ± 0.034
Cc1c(Cl)cccc1Nc1ccccc1C(=O)O [Tolfenamic acid],0.0444 ± 0.0007,0.0448 ± 0.0007,0.0413 ± 0.0001,0.0477 ± 0.0013,0.0424 ± 0.00053,0.0598 ± 0.0014,0.0513 ± 0.0022,0.052 ± 0.004,0.0686 ± 0.0054,0.0876 ± 0.044,0.0743 ± 0.0023,0.0964 ± 0.065,0.0536 ± 0.0002
Cc1noc(NS(=O)(=O)c2ccc(N)cc2)c1C [Sulfisoxazole],0.248 ± 0.0068,0.274 ± 0.021,0.203 ± 0.0055,0.213 ± 0.042,0.12 ± 0.0019,0.149 ± 0.0027,0.308 ± 0.035,0.386 ± 0.073,0.19 ± 0.0067,0.205 ± 0.022,0.588 ± 0.015,0.424 ± 0.012,0.313 ± 0.019
